# Assay results from publication PMC7862700, “An all-to-all approach to the identification of sequence-specific readers for epigenetic DNA modifications on cytosine”.
# Columns and labels:
# Experiment in all cases: DAPPL (digital affinity profiling via proximity ligation, sequencing); 10 mM Tris-HCl pH 7.5, 50 mM NaCl, 1 mM DTT, 4% glycerol, room temperature, 30 min; GST-TFs on glutathione beads, 16-mer random dsDNA library, 0.1% formaldehyde crosslink after washing; high values mean tight binding
# Conditions in all cases: protein: recombinant; tags: N-terminal GST; dsDNA, one strand shown
# FLI1 = target: T1, FLI1 (Homo sapiens, UniProt Q01543 1-452)
# T1 sequence: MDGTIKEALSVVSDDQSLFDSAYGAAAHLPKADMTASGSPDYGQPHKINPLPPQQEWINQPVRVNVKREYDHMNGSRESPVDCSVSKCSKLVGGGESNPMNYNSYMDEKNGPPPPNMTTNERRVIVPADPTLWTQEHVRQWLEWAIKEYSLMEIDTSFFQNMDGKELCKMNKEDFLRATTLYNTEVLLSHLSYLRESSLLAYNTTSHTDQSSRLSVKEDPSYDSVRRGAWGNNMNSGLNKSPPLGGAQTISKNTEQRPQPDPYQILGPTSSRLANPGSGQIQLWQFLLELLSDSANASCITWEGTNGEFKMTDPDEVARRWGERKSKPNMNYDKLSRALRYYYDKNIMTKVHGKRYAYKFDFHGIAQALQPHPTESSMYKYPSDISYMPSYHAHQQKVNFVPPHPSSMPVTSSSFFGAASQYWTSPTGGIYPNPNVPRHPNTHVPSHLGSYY
# How it was run: (§1)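 Human transcription factors carrying a GST fusion were produced in yeast, bound to glutathione beads, tagged with DNA barcodes and pooled together with a tag-only sample. Each pool was held with 200 nmole of a random double-stranded 16-mer DNA library in Tris/NaCl/DTT/glycerol buffer for 30 min at room temperature, then washed, crosslinked in 0.1% formaldehyde, proximity-ligated with BsaI/T4 ligase (1 h, 37 °C), PCR-amplified and sequenced on an Illumina NextSeq500. Binding signal is the read frequency of each hexamer for a given factor divided by its frequency in the tag-only sample.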
# GABPA = target: T2, GABPA (Homo sapiens, UniProt Q06546 1-454)
# T2 sequence: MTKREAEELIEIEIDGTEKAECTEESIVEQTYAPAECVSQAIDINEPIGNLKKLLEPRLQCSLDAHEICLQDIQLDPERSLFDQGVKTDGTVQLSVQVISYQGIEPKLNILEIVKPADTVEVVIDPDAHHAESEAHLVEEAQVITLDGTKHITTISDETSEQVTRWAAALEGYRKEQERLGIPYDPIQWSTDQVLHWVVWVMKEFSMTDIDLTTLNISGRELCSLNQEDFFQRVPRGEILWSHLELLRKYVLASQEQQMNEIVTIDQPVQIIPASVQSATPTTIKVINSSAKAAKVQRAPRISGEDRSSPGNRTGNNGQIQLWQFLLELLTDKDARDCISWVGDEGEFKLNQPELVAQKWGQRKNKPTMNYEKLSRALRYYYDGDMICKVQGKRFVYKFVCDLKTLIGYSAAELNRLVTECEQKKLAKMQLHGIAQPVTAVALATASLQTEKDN
# How it was run: as §1
# ERG = target: T3, ERG (Homo sapiens, UniProt P11308 1-479)
# T3 sequence: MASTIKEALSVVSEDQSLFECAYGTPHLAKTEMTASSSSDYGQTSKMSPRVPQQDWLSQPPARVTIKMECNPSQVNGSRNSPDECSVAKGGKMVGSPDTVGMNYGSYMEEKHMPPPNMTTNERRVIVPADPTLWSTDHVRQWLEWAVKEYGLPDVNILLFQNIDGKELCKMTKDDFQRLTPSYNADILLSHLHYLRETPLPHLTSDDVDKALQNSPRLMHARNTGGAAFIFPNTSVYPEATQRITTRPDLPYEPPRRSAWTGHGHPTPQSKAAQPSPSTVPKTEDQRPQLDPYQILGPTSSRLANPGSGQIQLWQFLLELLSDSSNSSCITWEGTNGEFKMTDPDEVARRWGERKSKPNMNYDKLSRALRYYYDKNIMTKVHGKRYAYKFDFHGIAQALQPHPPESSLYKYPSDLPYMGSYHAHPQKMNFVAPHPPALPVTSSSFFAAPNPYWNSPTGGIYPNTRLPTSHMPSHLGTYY
# How it was run: as §1
# ELF1 = ELF1 (Homo sapiens, UniProt P32519 1-619)
# ELF1, sequence (P32519 whole entry): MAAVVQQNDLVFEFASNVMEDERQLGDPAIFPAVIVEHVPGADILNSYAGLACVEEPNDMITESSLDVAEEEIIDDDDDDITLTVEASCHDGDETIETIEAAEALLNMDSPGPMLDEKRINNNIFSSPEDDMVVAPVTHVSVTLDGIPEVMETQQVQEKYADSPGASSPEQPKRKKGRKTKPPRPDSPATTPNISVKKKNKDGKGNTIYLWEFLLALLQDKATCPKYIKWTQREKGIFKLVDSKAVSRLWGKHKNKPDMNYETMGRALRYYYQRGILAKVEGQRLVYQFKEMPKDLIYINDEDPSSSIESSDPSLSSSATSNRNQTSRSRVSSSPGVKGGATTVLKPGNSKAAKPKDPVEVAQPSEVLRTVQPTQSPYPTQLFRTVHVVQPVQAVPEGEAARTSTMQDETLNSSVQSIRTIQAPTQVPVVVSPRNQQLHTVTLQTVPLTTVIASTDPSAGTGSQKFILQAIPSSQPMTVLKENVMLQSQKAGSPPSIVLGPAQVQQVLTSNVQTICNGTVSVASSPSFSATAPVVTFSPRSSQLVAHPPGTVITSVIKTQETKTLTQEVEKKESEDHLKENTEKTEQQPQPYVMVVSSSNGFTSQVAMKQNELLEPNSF
# How it was run: as §1
# EHF = target: T4, EHF (Homo sapiens, UniProt Q9NZC4 1-300)
# T4 sequence: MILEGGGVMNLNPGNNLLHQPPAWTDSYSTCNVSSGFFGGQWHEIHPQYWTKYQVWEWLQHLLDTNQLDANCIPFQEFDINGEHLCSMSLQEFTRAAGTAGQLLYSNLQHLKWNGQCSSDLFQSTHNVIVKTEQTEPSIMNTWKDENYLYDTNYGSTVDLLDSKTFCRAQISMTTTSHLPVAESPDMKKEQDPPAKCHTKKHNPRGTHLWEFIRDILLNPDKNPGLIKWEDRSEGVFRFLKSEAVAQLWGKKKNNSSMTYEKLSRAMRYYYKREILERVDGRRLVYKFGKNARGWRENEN
# How it was run: as §1
# SPI1 = SPI1 (Homo sapiens, UniProt P17947 1-270)
# How it was run: as §1
# SPIB = SPIB (Homo sapiens, UniProt Q01892 1-262)
# SPIB, sequence (Q01892 whole entry): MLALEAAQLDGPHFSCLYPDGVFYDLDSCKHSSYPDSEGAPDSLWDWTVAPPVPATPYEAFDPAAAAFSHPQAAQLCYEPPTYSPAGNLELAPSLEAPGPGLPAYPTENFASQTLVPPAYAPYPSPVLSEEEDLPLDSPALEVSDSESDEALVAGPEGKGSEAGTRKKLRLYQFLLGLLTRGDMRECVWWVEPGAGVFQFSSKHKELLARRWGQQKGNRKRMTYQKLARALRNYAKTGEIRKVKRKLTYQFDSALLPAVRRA
# How it was run: as §1
# ELK3 = target: T5, ELK3 (Homo sapiens, UniProt P41970 1-407)
# T5 sequence: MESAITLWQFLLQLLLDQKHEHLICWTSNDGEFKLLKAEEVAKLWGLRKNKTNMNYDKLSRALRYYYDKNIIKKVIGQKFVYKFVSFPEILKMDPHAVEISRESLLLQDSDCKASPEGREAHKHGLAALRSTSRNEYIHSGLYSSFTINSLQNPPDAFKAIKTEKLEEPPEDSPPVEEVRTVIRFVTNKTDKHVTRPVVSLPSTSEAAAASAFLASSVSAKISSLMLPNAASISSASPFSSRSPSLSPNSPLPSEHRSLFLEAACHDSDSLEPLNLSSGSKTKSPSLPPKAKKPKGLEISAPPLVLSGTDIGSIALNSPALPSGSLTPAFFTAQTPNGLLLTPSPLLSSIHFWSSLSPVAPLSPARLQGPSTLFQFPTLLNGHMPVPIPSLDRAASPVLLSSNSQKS
# How it was run: as §1
# ELK4 = target: T6, ELK4 (Homo sapiens, UniProt P28324-2 1-405)
# T6 sequence: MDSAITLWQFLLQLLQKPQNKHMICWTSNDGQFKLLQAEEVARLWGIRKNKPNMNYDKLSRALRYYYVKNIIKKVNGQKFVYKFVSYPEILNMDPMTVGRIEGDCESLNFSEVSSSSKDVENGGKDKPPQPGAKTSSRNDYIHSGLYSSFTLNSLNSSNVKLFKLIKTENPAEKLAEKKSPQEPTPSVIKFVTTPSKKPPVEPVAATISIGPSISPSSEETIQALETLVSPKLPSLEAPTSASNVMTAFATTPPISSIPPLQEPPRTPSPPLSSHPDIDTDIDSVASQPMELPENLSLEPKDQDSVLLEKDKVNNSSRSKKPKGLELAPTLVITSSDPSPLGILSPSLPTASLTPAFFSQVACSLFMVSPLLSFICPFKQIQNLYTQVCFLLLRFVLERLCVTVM
# How it was run: as §1
# ETV2 = target: T7, ETV2 (Homo sapiens, UniProt O00321 1-342)
# T7 sequence: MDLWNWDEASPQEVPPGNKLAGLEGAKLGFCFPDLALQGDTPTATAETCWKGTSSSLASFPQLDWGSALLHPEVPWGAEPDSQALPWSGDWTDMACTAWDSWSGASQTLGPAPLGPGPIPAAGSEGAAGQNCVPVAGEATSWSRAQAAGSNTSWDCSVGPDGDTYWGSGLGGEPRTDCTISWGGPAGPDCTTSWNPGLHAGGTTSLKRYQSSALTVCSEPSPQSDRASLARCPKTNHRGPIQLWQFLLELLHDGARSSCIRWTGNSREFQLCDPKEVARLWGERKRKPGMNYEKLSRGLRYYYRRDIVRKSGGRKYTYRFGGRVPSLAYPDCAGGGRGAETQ
# How it was run: as §1
# ETV1 = ETV1 (Homo sapiens, UniProt P50549 1-477)
# ETV1, sequence (P50549 whole entry): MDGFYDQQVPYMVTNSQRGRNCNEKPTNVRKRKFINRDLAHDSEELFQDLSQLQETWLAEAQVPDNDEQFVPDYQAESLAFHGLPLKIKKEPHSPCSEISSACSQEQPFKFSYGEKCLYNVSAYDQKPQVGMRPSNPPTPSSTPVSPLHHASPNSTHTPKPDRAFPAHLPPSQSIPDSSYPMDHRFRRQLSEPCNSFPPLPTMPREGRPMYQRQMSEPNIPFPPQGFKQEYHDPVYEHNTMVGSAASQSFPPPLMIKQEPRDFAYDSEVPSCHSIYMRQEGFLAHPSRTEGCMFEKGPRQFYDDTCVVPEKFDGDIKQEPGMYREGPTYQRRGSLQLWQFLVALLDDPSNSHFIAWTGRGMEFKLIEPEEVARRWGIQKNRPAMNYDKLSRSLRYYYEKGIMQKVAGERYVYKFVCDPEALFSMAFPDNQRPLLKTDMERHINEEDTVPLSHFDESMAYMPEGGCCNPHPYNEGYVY
# How it was run: as §1
# ERF = target: T8, ERF (Homo sapiens, UniProt P50548 1-548)
# T8 sequence: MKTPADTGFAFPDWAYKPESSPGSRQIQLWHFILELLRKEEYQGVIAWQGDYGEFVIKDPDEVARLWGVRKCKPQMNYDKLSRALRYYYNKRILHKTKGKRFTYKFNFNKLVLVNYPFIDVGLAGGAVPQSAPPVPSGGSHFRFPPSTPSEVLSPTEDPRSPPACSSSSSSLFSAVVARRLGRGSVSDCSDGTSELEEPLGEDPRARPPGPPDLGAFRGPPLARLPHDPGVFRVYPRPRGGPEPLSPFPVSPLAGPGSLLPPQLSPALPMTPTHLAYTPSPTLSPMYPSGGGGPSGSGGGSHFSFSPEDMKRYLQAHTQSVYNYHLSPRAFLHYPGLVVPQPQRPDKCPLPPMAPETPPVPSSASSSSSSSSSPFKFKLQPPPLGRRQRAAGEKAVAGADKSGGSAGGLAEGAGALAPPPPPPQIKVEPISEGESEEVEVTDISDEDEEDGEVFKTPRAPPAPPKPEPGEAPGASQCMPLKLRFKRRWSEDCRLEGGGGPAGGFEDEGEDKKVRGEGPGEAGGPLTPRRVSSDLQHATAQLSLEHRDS
# How it was run: as §1
# ETV3L = target: T9, ETV3L (Homo sapiens, UniProt Q6ZN32 1-361)
# T9 sequence: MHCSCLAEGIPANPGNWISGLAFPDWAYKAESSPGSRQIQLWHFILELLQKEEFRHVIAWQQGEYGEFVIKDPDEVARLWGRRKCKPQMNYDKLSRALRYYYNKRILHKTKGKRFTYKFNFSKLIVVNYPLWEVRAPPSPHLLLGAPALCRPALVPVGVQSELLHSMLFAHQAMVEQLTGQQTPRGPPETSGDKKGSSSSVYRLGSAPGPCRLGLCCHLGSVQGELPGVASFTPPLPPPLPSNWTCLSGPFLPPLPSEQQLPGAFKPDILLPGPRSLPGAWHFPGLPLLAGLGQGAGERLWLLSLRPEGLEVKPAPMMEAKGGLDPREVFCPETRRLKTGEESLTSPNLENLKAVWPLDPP
# How it was run: as §1
# ETV3 = target: T10, ETV3 (Homo sapiens, UniProt P41162-2 1-143)
# T10 sequence: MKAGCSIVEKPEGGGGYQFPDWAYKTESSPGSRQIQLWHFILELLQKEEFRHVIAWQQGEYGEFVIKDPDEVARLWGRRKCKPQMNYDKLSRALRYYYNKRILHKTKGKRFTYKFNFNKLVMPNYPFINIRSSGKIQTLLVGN
# How it was run: as §1
# ETV6 = ETV6 (Homo sapiens, UniProt P41212 1-452)
# ETV6, sequence (P41212 whole entry): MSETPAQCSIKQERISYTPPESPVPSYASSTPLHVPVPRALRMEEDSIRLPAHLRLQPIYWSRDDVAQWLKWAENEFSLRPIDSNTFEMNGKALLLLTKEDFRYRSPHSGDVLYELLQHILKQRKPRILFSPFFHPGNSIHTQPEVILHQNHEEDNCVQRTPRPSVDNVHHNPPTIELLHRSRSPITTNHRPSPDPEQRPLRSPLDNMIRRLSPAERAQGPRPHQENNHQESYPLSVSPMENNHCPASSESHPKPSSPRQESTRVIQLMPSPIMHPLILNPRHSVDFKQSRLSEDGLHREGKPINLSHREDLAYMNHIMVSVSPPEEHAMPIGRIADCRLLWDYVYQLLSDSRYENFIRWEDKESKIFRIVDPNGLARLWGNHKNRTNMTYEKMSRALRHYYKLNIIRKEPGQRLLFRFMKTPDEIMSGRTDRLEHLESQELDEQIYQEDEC
# How it was run: as §1
sequence,measurement,setting,value
CCTGGC,binding signal,FLI1,"1.03 fold enrichment (6-mer frequency, TF over GST control)"
same,binding signal,GABPA,"1.1 fold enrichment (6-mer frequency, TF over GST control)"
same,binding signal,ERG,"1.15 fold enrichment (6-mer frequency, TF over GST control)"
same,binding signal,ELF1,"1.07 fold enrichment (6-mer frequency, TF over GST control)"
same,binding signal,EHF,"1.04 fold enrichment (6-mer frequency, TF over GST control)"
same,binding signal,SPI1,"1.05 fold enrichment (6-mer frequency, TF over GST control)"
same,binding signal,SPIB,"1.03 fold enrichment (6-mer frequency, TF over GST control)"
same,binding signal,ELK3,"1.06 fold enrichment (6-mer frequency, TF over GST control)"
same,binding signal,ELK4,"1.13 fold enrichment (6-mer frequency, TF over GST control)"
same,binding signal,ETV2,"1.27 fold enrichment (6-mer frequency, TF over GST control)"
same,binding signal,ETV1,"1.04 fold enrichment (6-mer frequency, TF over GST control)"
same,binding signal,ERF,"1.03 fold enrichment (6-mer frequency, TF over GST control)"
same,binding signal,ETV3L,"1.08 fold enrichment (6-mer frequency, TF over GST control)"
same,binding signal,ETV3,"1.01 fold enrichment (6-mer frequency, TF over GST control)"
same,binding signal,ETV6,"1.08 fold enrichment (6-mer frequency, TF over GST control)"
